# Records with an inconclusive call do not appear. A call without a number means that no potency is given here. Activity calls are given as the source filed them. Unless noted, calls follow the shape of the dose curve; as a rule, active = well fitted curve in the direction sought with a large enough effect; inconclusive = small, poorly fitted or top-dose-only effect, or another doubt; inactive = no such curve, though single readings can be large; an effect the other way counts as inactive or inconclusive.
# How the values were obtained:
# [1] = qHTS to identify inhibitors of the type 1 interferon - major histocompatibility complex class I in skeletal muscle: primary screen against the NCATS Pharmaceutical Collection (AID 1347407);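 also: luminescence of HiBiT knocked into endogenous HLA-B as interferon-induced MHC class I level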
# Summary of the method: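 Immortalized human myoblasts (C25cl48) with HiBiT knocked into endogenous HLA-B*08:01 were stimulated with 4 ng/ml IFN-beta and treated with compounds (8-point, 1:5, top 46 uM final) for 24 h at 37 C; HiBiT lytic luminescence read.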
# [2] = target: Protein phosphatase 1D (Homo sapiens) (UniProt O15297); test: RapidFire Mass Spectrometry qHTS Assay for Modulators of WT P53-Induced Phosphatase 1 (WIP1) (AID 1347424);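 also: amount of dephosphorylated VEPPL-S-QETFS peptide product formed by WIP1; series mostly up to about 63 µM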
# Summary of the method: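 WIP1 (10 nM final) was preincubated 1 h at room temperature with compounds in Tris-HCl pH 7.5, 30 mM MgCl2, TCEP, EGTA, BSA; 2 uM VEPPL-pS-QETFS phosphopeptide was added for 5 min, quenched with formic acid, and dephosphorylated product quantified by RapidFire MS.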
# [3] = target: Protein phosphatase 1D (Homo sapiens) (UniProt O15297); test: Rhodamine-PBP qHTS Assay for Modulators of WT P53-Induced Phosphatase 1 (WIP1) (AID 1347425)
# Summary of the method: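 The read-out is the change in Rhodamine-PBP fluorescence (f1 - f0, ex 525/em 598 nm) as Pi is released, read each minute for 11 min. Final reaction: 5 nM WIP1, 10 uM phosphopeptide VEPPL-pS-QETFS, 10 uM Rh-PBP, 50 mM Tris-HCl pH 7.5, 30 mM MgCl2. Compound was preincubated with enzyme for 1 hour at room temperature.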
# [4] = Primary qHTS for inhibitors of SARS-S pseudo-typed particle cell entry (AID 1479145; calls by dose curve; also: nearly all actives have a fitted effect of over 45% in size; also: potency is read from the fitted curve at half-maximal effect)
# [5] = Primary qHTS for Huh7 cytotoxicity: counterscreen for inhibitors of MERS-S pseudotyped particle cell entry (AID 1479147; calls by dose curve)
# [6] = qHTS to identify inhibitors of the type 1 interferon - major histocompatibility complex class I in skeletal muscle: primary screen against the NCATS Mechanism Interrogation Plate v5.0 (MIPE) Libary (AID 1347411); also: nearly all actives have a fitted effect of over 65% in size
# Summary of the method: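 Luminescence from HiBiT-tagged endogenous HLA-B*08:01 served as the MHC class I read-out. CRISPR-engineered C25cl48 human myoblasts received 4.0 ng/ml IFN-beta plus compound for 24 hrs, with an 11-point, 1:3 series topping at 46 uM final.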
# [7] = Validation qHTS assay for inhibitors of Activation Induced Cytidine Deaminase (AID): UDG Counterscreen signal (AID 1347427)
# Summary of the method: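 Counterscreen read of UDG activity (2 U/mL, 4/3x) in the FRET deamination format with AID (1 uM, 4/3x), DJC20/DJC23 substrates (250 nM, 4x), 4 h at room temperature. NaOH stop, fluorescence at 560 ex/665 em.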
# [8] = target: Single-stranded DNA cytosine deaminase (Homo sapiens) (UniProt Q9GZX7); test: Validation qHTS assay for inhibitors of Activation Induced Cytidine Deaminase (AID): AID signal (AID 1347429)
# Summary of the method: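 Fluorescence at 540 nm excitation and 590 nm emission reports ssDNA cytosine deamination by AID, with UDG in the same well. Compound-treated reactions ran 4 hr at room temperature with DJC20/DJC23 substrate, followed by 30 min NaOH treatment.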
# [9] = qHTS for inhibitors of adenylyl cyclases using a fission yeast platform: a pilot screen against the NCATS LOPAC library (AID 1347410)
# Summary of the method: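 S. pombe CHP2027 (AC9-GNAS-PDE4D2) carrying a PKA-repressed fbp1-GFP reporter was exposed to LOPAC compounds (final up to 57 µM) for 18 h at 30C in the dark, in EMM with histidine, lysine and uracil; GFP gain-of-signal read by laser scanning cytometry.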
# Protein phosphatase 1D (Homo sapiens), sequence (O15297 whole entry, looked up): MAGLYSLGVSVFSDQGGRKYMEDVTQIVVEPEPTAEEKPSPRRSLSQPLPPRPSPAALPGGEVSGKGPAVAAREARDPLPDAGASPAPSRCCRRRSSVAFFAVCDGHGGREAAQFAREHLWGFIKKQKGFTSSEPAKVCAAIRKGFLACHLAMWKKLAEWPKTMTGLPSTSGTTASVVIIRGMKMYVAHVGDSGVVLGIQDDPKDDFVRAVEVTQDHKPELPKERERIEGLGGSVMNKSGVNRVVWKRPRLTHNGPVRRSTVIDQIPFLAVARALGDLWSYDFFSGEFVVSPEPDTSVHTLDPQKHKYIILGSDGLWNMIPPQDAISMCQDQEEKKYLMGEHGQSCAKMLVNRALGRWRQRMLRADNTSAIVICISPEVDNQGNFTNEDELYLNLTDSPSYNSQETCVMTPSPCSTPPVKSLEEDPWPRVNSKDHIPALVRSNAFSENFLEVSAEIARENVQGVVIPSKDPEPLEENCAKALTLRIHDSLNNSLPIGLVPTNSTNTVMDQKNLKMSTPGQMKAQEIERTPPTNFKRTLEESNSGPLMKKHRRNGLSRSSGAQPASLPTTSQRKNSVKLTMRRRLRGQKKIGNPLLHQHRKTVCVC
# Single-stranded DNA cytosine deaminase (Homo sapiens), sequence (Q9GZX7 whole entry, looked up): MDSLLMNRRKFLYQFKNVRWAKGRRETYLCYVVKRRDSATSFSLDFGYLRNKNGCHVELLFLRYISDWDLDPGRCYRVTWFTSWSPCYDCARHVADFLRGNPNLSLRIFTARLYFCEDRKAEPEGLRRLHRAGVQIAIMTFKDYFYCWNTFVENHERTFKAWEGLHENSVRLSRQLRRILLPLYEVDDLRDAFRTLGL
compound,measurement,setting,value
CCOP(=S)(OCC)Oc1cc(C)nc(C(C)C)n1,Potency,[1],inactive
same,Potency,[2],inactive
same,outcome,[3],inactive
Clc1cccc(N2CCNCC2)c1,Potency,[1],inactive
same,outcome,[3],inactive
CN1C(=S)CN=C(c2ccccc2)c2cc(Cl)ccc21,Potency,[1],inactive
same,Potency,[2],inactive
same,outcome,[3],inactive
FC(F)(F)c1cccc(C2=CCN(CCc3ccc4ccccc4c3)CC2)c1,Potency,[1],inactive
same,Potency,[2],inactive
same,outcome,[3],inactive
same,Potency,[4],inactive
same,Potency,[5],inactive
COc1ccc(C(=O)c2c(C)n(CCN3CCOCC3)c3ccccc23)cc1,Potency,[1],inactive
same,outcome,[3],inactive
CC(C)(N)Cc1ccc(Cl)cc1,Potency,[1],inactive
same,outcome,[3],inactive
COc1ccc2c(c1OC)CN1CCc3cc4c(cc3C1C2)OCO4 (centres undefined),Potency,[1],inactive
same,outcome,[3],inactive
CC[N+](CC)(CC)CC,Potency,[1],inactive
same,outcome,[3],inactive
Cc1ccc(-c2nc3ccc(C)cn3c2CC(=O)N(C)C)cc1,Potency,[1],inactive
same,Potency,[2],inactive
same,outcome,[3],inactive
Cc1ccc2c(c1)C1CN(C)CCC1N2 (centres undefined),Potency,[1],inactive
same,outcome,[3],inactive
CC(C)CC(N(C)C)C1(c2ccc(Cl)cc2)CCC1 (centres undefined),Potency,[1],inactive
same,Potency,[2],inactive
same,outcome,[3],inactive
CN(C)CCc1ccc(O)cc1,Potency,[1],inactive
same,outcome,[3],inactive
CN1CCN(C(=O)O[C@H]2c3nccnc3C(=O)N2c2ccc(Cl)cn2)CC1,Potency,[1],inactive
same,Potency,[2],inactive
same,outcome,[3],inactive
same,Potency,[4],inactive
same,Potency,[5],inactive
C=CCN1CC[C@]23c4c5ccc(O)c4O[C@H]2C(=O)CC[C@@]3(O)[C@H]1C5,Potency,[1],inactive
same,outcome,[3],inactive
same,Potency,[4],inactive
same,Potency,[5],inactive
CCCC1CCCCN1 (centres undefined),Potency,[1],inactive
same,outcome,[3],inactive
same,Potency,[5],inactive
NNc1nncc2ccccc12,Potency,[4],inactive
CCC(COC(=O)c1cc(OC)c(OC)c(OC)c1)(c1ccccc1)N(C)C (centres undefined),Potency,[1],inactive
same,outcome,[3],inactive
same,Potency,[5],inactive
Cc1cc(SCc2sc(-c3ccc(C(F)(F)F)c(F)c3)nc2C)ccc1OCC(=O)O,Potency,[6],inactive
CC(=O)Nc1cc([As](=O)(O)O)ccc1O,Potency,[1],inactive
same,outcome,[3],inactive
same,Potency,[4],inactive
same,Potency,[5],inactive
CC(C)OC(=O)C(C)(C)Oc1ccc(C(=O)c2ccc(Cl)cc2)cc1,Potency,[4],inactive
CC(C)C[C@H](NC(=O)[C@H](CCc1ccccc1)NC(=O)CN1CCOCC1)C(=O)N[C@@H](Cc1ccccc1)C(=O)N[C@@H](CC(C)C)C(=O)[C@@]1(C)CO1,Potency,[4],1 µM (active)
CCC(C(N)=O)N1CCCC1=O (centres undefined),Potency,[1],inactive
same,outcome,[3],inactive
same,Potency,[4],inactive
same,Potency,[5],inactive
COC1(CS(=O)c2ccccc2)CCN(CCc2c[nH]c3ccc(F)cc23)CC1 (centres undefined),Potency,[6],inactive
CN1CCC[C@@H]1CCO[C@](C)(c1ccccc1)c1ccc(Cl)cc1,Potency,[4],10 µM (active)
O=C1CC[C@@]2(O)[C@H]3Cc4ccc(O)c5c4[C@@]2(CCN3CC2CC2)[C@H]1O5,Potency,[2],inactive
same,outcome,[3],inactive
same,Potency,[4],inactive
same,Potency,[5],inactive
Nc1ccn([C@@H]2O[C@H](CO)[C@@H](O)C2(F)F)c(=O)n1,Potency,[4],0.794 µM (active)
Clc1ccc(COC(Cn2ccnc2)c2ccc(Cl)cc2Cl)cc1 (centres undefined),Potency,[2],inactive
same,outcome,[3],inactive
same,Potency,[5],inactive
Oc1ccc(Cl)cc1Cc1ccccc1,Potency,[1],inactive
same,Potency,[4],inactive
same,Potency,[5],inactive
C[C@]12C/C(=C/O)C(=O)C[C@@H]1CC[C@@H]1[C@@H]2CC[C@@]2(C)[C@H]1CC[C@]2(C)O,Potency,[2],inactive
same,outcome,[3],inactive
CCC(=O)C(CC(C)N(C)C)(c1ccccc1)c1ccccc1 (centres undefined),outcome,[3],inactive
Cc1oncc1C(=O)Nc1ccc(C(F)(F)F)cc1,Potency,[4],inactive
CCCCc1oc2ccc(NS(C)(=O)=O)cc2c1C(=O)c1ccc(OCCCN(CCCC)CCCC)cc1,Potency,[4],22.4 µM (active)
CCCC(C)(COC(N)=O)COC(=O)NC(C)C (centres undefined),Potency,[1],inactive
same,outcome,[3],inactive
same,outcome,[7],inactive
same,outcome,[8],inactive
CN(C)CCN(C)CCc1ccc(Cl)c(Cl)c1,Potency,[6],inactive
OCCOc1ccccc1,Potency,[1],inactive
same,outcome,[3],inactive
same,Potency,[4],inactive
same,Potency,[5],inactive
C[C@]12CC[C@H]3[C@@H](CCC4=CC(=O)CC[C@@H]43)[C@@H]1CC[C@@H]2OC(=O)CCc1ccccc1,Potency,[1],inactive
same,outcome,[3],inactive
same,Potency,[4],inactive
same,Potency,[5],inactive
Clc1ccc(CCC(Cn2ccnc2)Sc2c(Cl)cccc2Cl)cc1 (centres undefined),Potency,[1],inactive
same,outcome,[3],inactive
same,Potency,[5],inactive
COC[C@H]1OC(=O)c2coc3c2[C@@]1(C)C1=C(C3=O)C2CCC(=O)[C@@]2(C)C[C@H]1OC(C)=O (some centres undefined),outcome,[9],inactive
same,outcome,[7],inactive
same,outcome,[8],inactive
CN1CCN(CCCN2c3ccccc3Sc3ccc(Cl)cc32)CC1,Potency,[4],22.4 µM (active)
COc1cc(C(C)=O)ccc1OCCCN1CCC(c2noc3cc(F)ccc23)CC1,Potency,[4],22.4 µM (active)
CCN(CC)CCOC(=O)C(O)(c1ccccc1)c1ccccc1,Potency,[1],inactive
same,outcome,[3],inactive
O=C(O)C(=O)c1cn(Cc2ccccc2)c2ccc(-c3ccc(OC(F)(F)F)cc3)cc12,Potency,[6],inactive
COc1cc2ncnc(Nc3ccc(F)c(Cl)c3)c2cc1OCCCN1CCOCC1,Potency,[4],12.6 µM (active)
O=C(O)c1ccc(-n2nc(-c3ccccc3O)nc2-c2ccccc2O)cc1,Potency,[4],inactive
C=C1CC[C@@]2(O)[C@H]3Cc4ccc(O)c5c4[C@@]2(CCN3CC2CC2)[C@H]1O5,Potency,[1],inactive
same,outcome,[3],inactive
same,Potency,[5],inactive
O=c1[nH]c2ccccc2n1C1CCN(CCCC(c2ccc(F)cc2)c2ccc(F)cc2)CC1,outcome,[9],inactive
same,Potency,[2],inactive
same,outcome,[3],inactive
same,outcome,[7],inactive
same,outcome,[8],inactive
same,Potency,[4],11.2 µM (active)
same,Potency,[5],inactive
C=C(C)[C@H]1Cc2c(ccc3c2O[C@@H]2COc4cc(OC)c(OC)cc4[C@@H]2C3=O)O1,Potency,[2],inactive
same,outcome,[3],inactive
same,Potency,[4],inactive
C=C1C[C@@H]2[C@H](CC[C@]3(C)C(=O)CC[C@@H]23)[C@@]2(C)C=CC(=O)C=C12,Potency,[1],inactive
same,outcome,[3],inactive
same,Potency,[5],inactive
Fc1ccc(C(OCCN2CCN(CCCc3ccccc3)CC2)c2ccc(F)cc2)cc1,outcome,[9],inactive
same,Potency,[2],inactive
same,outcome,[3],inactive
same,outcome,[7],inactive
same,outcome,[8],inactive
CNC(=O)c1ccc(N2C(=S)N(c3ccc(C#N)c(C(F)(F)F)c3)C(=O)C23CCC3)cc1F,Potency,[6],inactive
CC(C)NCC(O)c1ccccc1Cl (centres undefined),Potency,[1],inactive
same,outcome,[3],inactive
same,Potency,[4],inactive
same,Potency,[5],inactive
CO[C@H]1C=CO[C@@]2(C)Oc3c(C)c(O)c4c(O)c(c(/C=N/N5CCN(C)CC5)c(O)c4c3C2=O)NC(=O)/C(C)=C\C=C[C@H](C)[C@H](O)[C@@H](C)[C@@H](O)[C@@H](C)[C@H](OC(C)=O)[C@@H]1C,Potency,[4],inactive
same,Potency,[5],inactive
CN1C[C@H]2c3ccccc3Oc3ccc(Cl)cc3[C@@H]2C1,Potency,[4],inactive
O=C(C1CCCCC1)N1CC(=O)N2CCc3ccccc3C2C1 (centres undefined),Potency,[4],inactive
same,Potency,[5],inactive
CN(CCOc1ccc(NS(C)(=O)=O)cc1)CCc1ccc(NS(C)(=O)=O)cc1,Potency,[4],inactive
same,Potency,[5],inactive
O=c1n(CCCN2CCN(c3cccc(Cl)c3)CC2)nc2ccccn12,Potency,[4],inactive
same,Potency,[5],inactive
Cc1ccc(-c2cc(C(F)(F)F)nn2-c2ccc(S(N)(=O)=O)cc2)cc1,Potency,[4],inactive
same,Potency,[5],inactive
